Screening results deposited in PubChem by The Scripps Research Institute Molecular Screening Center.
GPR151 activ = activates the human receptor GPR151 | Q8TDV0 | PathHunter beta-arrestin GPR151 cells, luminescence | activation, % at 11.2 µM | 1% of 650,000 active | AID 1508602; in the data active = activation above about 4.9%
TEAD-YAP block = TEAD-YAP interaction inhibition | 1.4% of 640,000 active | AID 1259422 | inhibition, % at 9.12 µM | HEK-TIYL cells, TEAD-Gal4/YAP UAS-luciferase luminescence; in the data active = inhibition above about 32%
FBW7 act = activators of human E3 ligase FBW7; Q969H0; AlphaScreen FBW7–phospho-cyclin E peptide binding, activator screen; normalized activity (activation), % at 26.1 µM; 0.13% of 650,000 active; in the data active = normalized activity above about 1.9%;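 also: purified mutant Fbw7 with reduced substrate affinity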
MITF inh = human MITF inhibition, primary screen; inhibition, % at 2.6 µM; 0.91% of 650,000 active; AlphaScreen MITF homodimerization, bead proximity signal; in the data active = inhibition above about 50%
GPR151 confirm = human GPR151 activation, confirmation screen; shares compounds with GPR151 activ; GPR151 PathHunter beta-arrestin cells, luminescence, 90 min; % of EA-reagent control over plate median; activation, % at 11.2 µM; 6,700 tested, under 10 active; AID 1508609;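 active = mean percent activation across replicates above the confirmation screen cutoff of 4.91%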
GPR119 ag = GPR119 activation, counter-screen for GPR151 activators | activation, % at 11.2 µM | 0.3% of 6,700 active | GPR119 PathHunter beta-arrestin cells, luminescence, 90 min; 0 = compound-well median, 100 = enzyme-acceptor control | shares compounds with GPR151 activ;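 active = mean percent activation in the counterscreen above 29.09%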;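 also: counterscreen on off-target GPR119 to flag nonselective hits from the GPR151 activator screen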
Target sequence (Q8TDV5 whole entry, looked up): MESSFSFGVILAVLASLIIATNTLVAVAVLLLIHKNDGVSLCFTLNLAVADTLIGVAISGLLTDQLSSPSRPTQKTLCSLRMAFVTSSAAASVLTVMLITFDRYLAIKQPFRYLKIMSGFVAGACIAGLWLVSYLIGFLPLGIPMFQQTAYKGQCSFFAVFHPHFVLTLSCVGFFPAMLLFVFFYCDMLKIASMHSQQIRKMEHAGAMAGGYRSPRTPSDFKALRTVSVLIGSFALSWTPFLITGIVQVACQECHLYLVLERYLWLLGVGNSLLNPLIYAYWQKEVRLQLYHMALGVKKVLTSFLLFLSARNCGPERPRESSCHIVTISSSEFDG
Hits are given with their value; – = inactive; · = not tested or not shown. Shown are actives, neighbours in structure and some others; about 3.5% of the full set was active somewhere.

SMILES	GPR151 activ	TEAD-YAP block	FBW7 act	MITF inh	GPR151 confirm	GPR119 ag
COc1ccc(/C=C/C(=O)N[C@@H](C)C(=O)O)cc1	–	–	–	–	·	·
Oc1c(CN2CCN(c3cccc(C(F)(F)F)c3)CC2)cc(COCc2ccccc2)c2cccnc12	–	–	–	–	·	·
Cc1sc(NC(=O)CCOc2ccccc2)c(C#N)c1C	6.9	–	–	–	–	–
CC1CN(C(=S)NC(=O)C(C)(C)C)CC(C)O1 (centres undefined)	7.3	–	–	–	–	–
Cc1cc(C)cc(CC(C(=O)Nc2cccc(C(F)(F)F)c2)C(C)C(=O)O)c1 (centres undefined)	–	–	–	–	·	·
COc1ccc(C(=O)N/N=C/c2cccc(OC)c2O)cc1	–	–	–	–	·	·
OCc1ccc(-c2cnn3c(NCCc4cccnc4)ccnc23)cc1	–	–	–	–	·	·
CC(C)c1ccc(N2CC(O)=C(c3nc4ccccc4[nH]3)C2=N)cc1	7.9	–	–	–	–	–
Cc1ccccc1C(=O)Nc1ccc(S(=O)(=O)N2CCN(C)CC2)cc1	6.7	–	–	–	–	–
NC(=O)COC(=O)CCN1c2ccccc2Sc2ccccc21	9.8	–	–	–	–	–
O=C(c1ccc(F)cc1)N(Cc1cccnc1)Cc1cc2ccccc2[nH]c1=O	7.0	–	–	–	–	–
CCOC(=O)C1C(=O)CC(C)(O)C(C(=O)OCC)C1c1cccnc1 (centres undefined)	5.0	–	–	–	–	–
CC1(C2CCN(C(=O)C(=O)c3ccccc3)CC2)NC(=O)N(C2Cc3ccccc3C2)C1=O (centres undefined)	5.2	–	–	–	–	–
O=C(NCc1ccco1)/C(=C/c1ccc(Cl)cc1)NC(=O)c1ccco1	5.7	–	–	–	–	–
CC(SCc1ccccc1)C(=O)NCc1cccnc1 (centres undefined)	8.0	–	–	–	–	–
O=C1C(=O)N(CCN2CCOCC2)C(c2cccnc2)/C1=C(/O)c1ccc(S(=O)(=O)N2CCOCC2)cc1 (centres undefined)	6.5	–	–	–	–	–
Cc1ccc(-n2cc(-c3ccc(C(=O)N4CCCC4)cn3)cn2)cc1	–	–	–	–	·	·
COc1ccc(CN2CCN(C3CCN(Cc4ccccc4)CC3)CC2)c(OC)c1	–	–	–	–	·	·
NC(=O)N1CCn2c3c(c4cc(C5CCCCC5)ccc42)CCCC31 (centres undefined)	–	–	–	–	·	·
CCOC(=O)CNC(=O)OC1C(=O)c2cc(Br)ccc2O[C@H]1c1ccc2c(c1)OCO2 (some centres undefined)	–	·	–	–	·	·
Cc1cnc(Nc2ccccn2)nc1Nc1ccc(Oc2ccccc2)cc1	–	–	–	–	·	·
CCCCSc1nnc2c(n1)OC(c1ccccc1OC)Nc1ccccc1-2 (centres undefined)	–	–	–	–	·	·
Cc1cc(C(F)(F)F)c2c(N)c(C(=O)Nc3cccc(C(F)(F)F)c3)sc2n1	–	–	–	–	·	·
Cc1c(C(=O)NC(=S)Nc2cccc(C(=O)O)c2)cccc1[N+](=O)[O-]	–	–	–	–	·	·
O=C1C(c2ccc(F)cc2)N(C2CCCCCCC2)C(=O)CN1C1CCCCCC1 (centres undefined)	8.2	–	–	–	–	–
SMILES	GPR151 activ	TEAD-YAP block	FBW7 act	MITF inh	GPR151 confirm	GPR119 ag
Cc1cc2c(o1)c1cnn(CC(=O)NC3CC3)c(=O)c1n2C(C)C	–	–	–	–	·	·
O=S(=O)(NCc1ccco1)N1CCCCCC1	–	–	–	–	·	·
O=C(CN1CCN(C(=O)c2ccco2)CC1)NN(Cc1ccccc1)c1ccccc1	5.4	–	–	–	–	–
CCCOC(=O)CN1C(=O)c2ccc(Br)cc2C1=O	8.7	–	–	–	–	–
COc1ccc(/C=C/c2nc(-c3cccnc3)no2)cc1OC	8.7	–	–	–	–	–
COCc1nc2ccccc2n1CCC(C)C	–	–	–	–	·	·
Cc1cccc(-c2nc3s/c(=C\c4ccco4)c(=O)n3n2)c1	–	–	–	–	·	·
COc1ccccc1OC(C)C(=O)NC1CCCCC1 (centres undefined)	6.4	–	–	–	–	–
CCN1C=CC=C/C1=C1\SC(=S)N(C)C1=O	7.3	–	–	–	–	–
CC(NC(=O)C1CC1)C(c1cccs1)N1CCN(c2ccccc2)CC1 (centres undefined)	5.7	–	–	–	–	–
Cc1nc2c(C(=O)NCc3ccccc3Cl)cnn2c(C)c1Cc1cccc(Cl)c1	5.3	–	–	–	–	–
Cc1cc(Nc2ccc(Cl)cc2)nc(N)n1	–	–	–	–	·	·
Cc1cc(=O)[nH]c(SC(C)C(=O)Nc2cccc(Cl)c2)n1 (centres undefined)	8.7	–	–	–	–	–
c1ccc(Nc2nc(Nc3ccc4c(c3)OCO4)c3[nH]cnc3n2)cc1	–	–	–	–	·	·
COc1ccc2ccccc2c1/C=C(\C#N)c1ccccn1	5.2	–	–	–	–	–
Nn1c(O)c(C2=c3cc(F)ccc3=NC2=O)sc1=S	6.0	–	–	–	–	–
O=C(c1ccccc1Br)N1CCN(c2ccccn2)CC1	–	–	–	–	·	·
CCCCOc1ccc(/C=C/C(=O)N2CCCCC2)cc1	5.6	–	–	–	–	–
CN(C(=O)COc1ccc(C(C)(C)C)cc1)C1(C)CCS(=O)(=O)C1 (centres undefined)	5.5	–	–	–	–	–
Cc1cc(NC(=O)CN2CCN(c3cccc(Cl)c3)CC2)no1	–	–	–	–	·	·
O=S(=O)(Cc1ccc2c(c1)OCO2)c1ccc2ccccc2c1	5.8	–	–	–	–	–
O=C(O)C1CSC(c2ccccc2F)N1 (centres undefined)	5.3	–	–	–	–	–
O=C(Nc1ccc([N+](=O)[O-])cn1)C1CCCCC1	9.2	–	–	–	–	–
C=CCN(c1ccc(C(=O)OCC)cc1)S(C)(=O)=O	4.9	–	–	–	–	–
O=C(CSCc1ccc([N+](=O)[O-])cc1)N1CCN(c2cccc(Cl)c2)CC1	13	–	–	–	–	–
SMILES	GPR151 activ	TEAD-YAP block	FBW7 act	MITF inh	GPR151 confirm	GPR119 ag
OCC1CCCN1c1nc2ncnc(NCCN3CCOCC3)c2[nH]1 (centres undefined)	–	–	–	–	·	·
O=C(Nc1ccc(-c2cn[nH]c2)cc1OC(F)(F)F)C1COc2ccccc2O1 (centres undefined)	–	–	–	–	·	·
O=C(NNC(=O)c1cc2ccccc2cc1O)Nc1cccc([N+](=O)[O-])c1	–	–	–	–	·	·
Cn1c(N/N=C\c2cccs2)cc(=O)n(C)c1=O	6.6	–	–	–	–	–
CSCCC(NC(N)=O)C(=O)Nc1cccc(C#N)c1 (centres undefined)	–	–	–	–	·	·
CCc1ccc(NC(=O)CN(C)S(=O)(=O)c2ccc3c(c2)SCC(=O)N3)cc1	–	–	–	–	·	·
Cc1ncn(-c2ccc(Nc3nccc(Nc4cccnc4)n3)cc2)n1	–	–	–	–	·	·
Cc1ccc2nsnc2c1S(=O)(=O)Nc1ccc(C(=O)O)cc1	–	–	–	–	·	·
Cc1onc(-c2nc(Nc3ccc(-n4cnc(N5CCOCC5)n4)cc3)ncc2Cl)c1-c1cnn(C)c1	–	–	–	–	·	·
